Screens as filed in PubChem BioAssay.
Sampled rows, rich in hits. Any-hit rate of the full collection: about 6.3%.
TGFb SMAD3 inh: inhibitors of TGF-b signaling; HepG2 CAGA-GFP TGF-b/SMAD3 reporter, GFP fluorescence, 18 h; TGF-beta stimulated, 500 pg/mL final; Potency, µM (doses to about 46.1 µM), usual class: inhibitors; 1.2% of 410,000 active; further: nearly all actives have a fitted effect of over 65% in size
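Inhibition was scored as loss of TGF-beta-induced (500 pg/mL final, 18 hours, 37 degrees C) GFP in HEPG2 cells carrying a CAGA-GFP reporter, in DMEM with 1% FBS. Well GFP was summed per cell; Activity was normalised to unstimulated and stimulated DMSO wells, then concentration-response fitting.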
Gal4-VP16 FLuc: inhibits Gal4-VP16 luciferase reporter, ROR gamma counter-screen; Potency, µM (series often up to 53.6 µM), hits mostly inhibitors; Drosophila S2 Gal4-VP16 UAS-luciferase, luminescence, 20 h; AID 2546; 3.5% of 310,000 active;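 further: Gal4-VP16 expression switched on by copper sulfate through the metallothionein promoter; nearly all actives have a fitted effect of over 50% in size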
RORgamma inh: ROR gamma (mouse) transcription inhibition. P51450. Drosophila S2 Gal4-RORgamma UAS-luciferase reporter, 20 h. Potency, µM (top dose mostly 53.6 µM), usual class: inhibitors. 5.4% of 310,000 active. AID 2551; further: nearly all actives have a fitted effect of over 60% in size
Target sequence (P51450 whole entry, looked up, the tested form may be a part): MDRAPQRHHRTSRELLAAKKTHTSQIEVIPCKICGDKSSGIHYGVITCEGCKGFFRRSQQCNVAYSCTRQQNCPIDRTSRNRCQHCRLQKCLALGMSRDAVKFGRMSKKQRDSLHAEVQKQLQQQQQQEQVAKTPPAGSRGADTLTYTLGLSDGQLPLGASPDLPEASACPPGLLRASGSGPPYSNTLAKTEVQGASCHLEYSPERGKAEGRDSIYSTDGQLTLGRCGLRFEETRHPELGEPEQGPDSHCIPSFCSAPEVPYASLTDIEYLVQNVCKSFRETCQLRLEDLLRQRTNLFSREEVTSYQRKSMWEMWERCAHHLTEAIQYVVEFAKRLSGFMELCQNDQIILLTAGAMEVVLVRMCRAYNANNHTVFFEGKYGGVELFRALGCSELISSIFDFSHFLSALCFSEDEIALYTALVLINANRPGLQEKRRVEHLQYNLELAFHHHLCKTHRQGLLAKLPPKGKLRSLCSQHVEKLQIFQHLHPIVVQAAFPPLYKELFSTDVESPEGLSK
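A Gal4/UAS one-hybrid system in insect cells: metallothionein-promoter Gal4–ROR gamma fusion plus Photinus luciferase reporter. Copper sulfate 700 uM final, 20 hr ambient incubation, luminescent detection after 10 min with reagent.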
ATXN2 expr inh: ATXN2 expression inhibition; HEK-293 ATXN2-luciferase reporter, luminescence, 24 h; Potency, µM (top dose mostly 57 µM), actives largely listed as inhibitors; 0.72% of 360,000 active; AID 1745845; further: nearly all actives have a fitted effect of over 55% in size
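qHTS (up to 57 uM final) was run with 24 h compound exposure of reporter cells at 37 °C. Each well was multiplexed: SteadyGlo luminescence measured ATXN2-luciferase expression after a fluorogenic Gly-Phe-AFC viability readout (25 uM final).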
HepG2 tox: kills HepG2 cells in TGF-b inhibitor counter-screen | 0.76% of 410,000 active | Potency, µM (top dose mostly 46.1 µM), usual class: cytotoxic | HepG2 CAGA-GFP viability, ATP luminescence, 18 h
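HepG2 CAGA-GFP cells (1000/well, DMEM with 1% FBS) received compound, then TGF-beta at 500 pg/mL final, and were incubated 18 hours at 37 degrees C. Viability was read by CellTiter-Glo luminescence. Media-only wells were set as complete cell-killing and DMSO as no toxicity.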
S2 tox: cell viability loss in ATXN counter-screen. Potency, µM (highest dose often 56.7 µM), actives largely listed as cytotoxic. AID 651635. S2 cells (HEK-293 line with an ATXN2-luciferase reporter) viability, CellTiter-Fluor protease fluorescence, 24 h. 0.49% of 400,000 active; further: nearly all actives have a fitted effect of over 40% in size
A number is an active result; ! = a repeat was not active. The call rests on the fitted dose curve; in most records, active means well fitted curve in the direction sought with a large enough effect; inconclusive means small, poorly fitted or top-dose-only effect, or another doubt; inactive means no such curve, though single readings can be large; an effect the other way counts as inactive or inconclusive.

For Cc1ccc(C#N)c(SCc2nnc(-c3ccc(Cl)cc3)o2)n1 the results were TGFb SMAD3 inh inactive, Gal4-VP16 FLuc inconclusive, RORgamma inh 3.55µM, ATXN2 expr inh inactive, HepG2 tox inactive and S2 tox inactive.
Screening COCC1C2CC[C@H]3C(OCc4ccc(OC)cc4)OC[C@]4(C)[C@H]3C2=C(CN4C(=O)OC(C)(C)C)[C@H](C)C1COC (some centres not stated) returned Gal4-VP16 FLuc inactive and RORgamma inh inactive.
O=c1ccc(N=Nc2ccccc2)ccc1O was read as TGFb SMAD3 inh inactive, Gal4-VP16 FLuc 3.55µM, RORgamma inh inconclusive, ATXN2 expr inh inconclusive, HepG2 tox 17.8µM and S2 tox 12.6µM.
`Cc1cc(O)cc(O)c1C(=O)OC1(C)C(=O)C=C2C=C(/C=C/CO)OC=C2C1=O` (configuration not stated) gave Gal4-VP16 FLuc inactive and RORgamma inh inactive.
Screening CCOc1ccccc1NC(=O)CCCc1nc2ccccc2c(=O)[nH]1 returned TGFb SMAD3 inh inactive, Gal4-VP16 FLuc inactive, RORgamma inh inactive, ATXN2 expr inh 20µM, HepG2 tox inactive and S2 tox inactive.
Screening COC(=O)c1c(C)[nH]c(C=O)c1-c1ccccc1 returned TGFb SMAD3 inh inactive, Gal4-VP16 FLuc inactive, RORgamma inh inactive, ATXN2 expr inh inactive, HepG2 tox inactive and S2 tox inactive.
`O=C(O)CSc1cc(NS(=O)(=O)c2cccc([N+](=O)[O-])c2)c2ccccc2c1O` gave TGFb SMAD3 inh 10µM, Gal4-VP16 FLuc inconclusive, RORgamma inh inconclusive, ATXN2 expr inh inconclusive, HepG2 tox inactive and S2 tox inactive.
CCS(=O)(=O)N1Cc2ccccc2CC1C(=O)NCCc1c[nH]c2ccccc12 (configuration not stated) was read as TGFb SMAD3 inh inactive, Gal4-VP16 FLuc inactive, RORgamma inh inactive, ATXN2 expr inh inactive, HepG2 tox inactive and S2 tox inactive.
`CC(C)C[C@@H](CO)N(Cc1ccccc1)S(=O)(=O)N(Cc1ccccc1)[C@H](CO)CC(C)C` gave TGFb SMAD3 inh 11µM!, ATXN2 expr inh inconclusive, HepG2 tox inactive and S2 tox inconclusive.
CCNc1nc(NCC)nc(N(CC)C(N)=S)n1 was read as TGFb SMAD3 inh inactive, Gal4-VP16 FLuc inconclusive, RORgamma inh 5µM, ATXN2 expr inh inactive, HepG2 tox inactive and S2 tox inactive.
`CCCCCCCCCCOC(=O)Cn1c(COc2ccc(Cl)cc2)[n+](C)c2ccccc21` gave TGFb SMAD3 inh 12.6µM, Gal4-VP16 FLuc inconclusive, RORgamma inh inconclusive and HepG2 tox 12.6µM.
Screening CCOc1ccc(C(=O)Nc2ccc(S(=O)(=O)N3CCCCC3c3cccnc3)cc2)cc1 (configuration not stated) returned TGFb SMAD3 inh inconclusive, ATXN2 expr inh 18µM, HepG2 tox inactive and S2 tox inconclusive.
For CCNc1ccc(Br)cc(C(=O)/C=C/c2ccc(Cl)cc2Cl)c1=O the results were TGFb SMAD3 inh inactive, Gal4-VP16 FLuc 13µM, RORgamma inh 5µM, ATXN2 expr inh 32µM, HepG2 tox inactive and S2 tox inconclusive.
N#Cc1cccc(NC(=O)c2cc3c(s2)-c2ccc(Cl)cc2SC3)c1 was read as TGFb SMAD3 inh inconclusive, ATXN2 expr inh inactive, HepG2 tox inactive and S2 tox inactive.
CN(C)NC(=S)NC(=O)C12CC3CC(CC(C3)C1)C2 was read as TGFb SMAD3 inh inactive, Gal4-VP16 FLuc 2.8µM, RORgamma inh 1µM, ATXN2 expr inh inactive, HepG2 tox inactive and S2 tox inactive.
For Cc1ccc(-n2c(/C=C/c3c(C)n(C)c4ccccc34)nc3ccccc3c2=O)cc1 the results were TGFb SMAD3 inh inactive, ATXN2 expr inh inactive, HepG2 tox inactive and S2 tox inactive.
Cc1[nH]n(-c2ccccc2)c(=O)c1/C=N/N1C(=O)c2ccc3c4c(ccc(c24)C1=O)CC3 was read as TGFb SMAD3 inh inactive, Gal4-VP16 FLuc inconclusive, RORgamma inh 10µM, ATXN2 expr inh inconclusive, HepG2 tox inactive and S2 tox inactive.
`O=C1CC(c2ccccc2)Cc2[nH]c(=O)c(C(=O)Nc3ccc(F)cc3)cc21` (configuration not stated) gave TGFb SMAD3 inh inactive, ATXN2 expr inh inactive, HepG2 tox inactive and S2 tox inactive.
Screening O=C1NC(=S)N(C(=O)c2ccc(F)cc2)/C1=C/c1cccnc1 returned TGFb SMAD3 inh inactive, Gal4-VP16 FLuc inactive, RORgamma inh inactive, ATXN2 expr inh inactive, HepG2 tox inactive and S2 tox inactive.
